Assay outcomes (PubChem)
GPR151 activ: human GPR151 activation; 650,000 tested, 1% active; activation, % at 11.2 µM; Q8TDV0; AID 1508602; PathHunter beta-arrestin GPR151 cells, luminescence; in the data active means activation above about 4.9%
MITF primary: human MITF inhibition, primary screen. AlphaScreen MITF homodimerization, bead proximity signal. inhibition, % at 2.6 µM. 650,000 tested, 0.91% active. O75030; in the data active means inhibition above about 50%
TEAD-YAP block: TEAD-YAP interaction inhibition; 640,000 tested, 1.4% active; HEK-TIYL cells, TEAD-Gal4/YAP UAS-luciferase luminescence; inhibition, % at 9.12 µM; AID 1259422; in the data active means inhibition above about 32%
FBW7 activator: human FBW7 E3 ligase activation, primary screen; 650,000 tested, 0.13% active; AID 1259310; AlphaScreen FBW7–phospho-cyclin E peptide binding, activator screen; normalized activity (activation), % at 26.1 µM; in the data active means normalized activity above about 1.9%;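 further: purified mutant Fbw7 with reduced substrate affinity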
Target sequence (Q969H0 whole entry, looked up): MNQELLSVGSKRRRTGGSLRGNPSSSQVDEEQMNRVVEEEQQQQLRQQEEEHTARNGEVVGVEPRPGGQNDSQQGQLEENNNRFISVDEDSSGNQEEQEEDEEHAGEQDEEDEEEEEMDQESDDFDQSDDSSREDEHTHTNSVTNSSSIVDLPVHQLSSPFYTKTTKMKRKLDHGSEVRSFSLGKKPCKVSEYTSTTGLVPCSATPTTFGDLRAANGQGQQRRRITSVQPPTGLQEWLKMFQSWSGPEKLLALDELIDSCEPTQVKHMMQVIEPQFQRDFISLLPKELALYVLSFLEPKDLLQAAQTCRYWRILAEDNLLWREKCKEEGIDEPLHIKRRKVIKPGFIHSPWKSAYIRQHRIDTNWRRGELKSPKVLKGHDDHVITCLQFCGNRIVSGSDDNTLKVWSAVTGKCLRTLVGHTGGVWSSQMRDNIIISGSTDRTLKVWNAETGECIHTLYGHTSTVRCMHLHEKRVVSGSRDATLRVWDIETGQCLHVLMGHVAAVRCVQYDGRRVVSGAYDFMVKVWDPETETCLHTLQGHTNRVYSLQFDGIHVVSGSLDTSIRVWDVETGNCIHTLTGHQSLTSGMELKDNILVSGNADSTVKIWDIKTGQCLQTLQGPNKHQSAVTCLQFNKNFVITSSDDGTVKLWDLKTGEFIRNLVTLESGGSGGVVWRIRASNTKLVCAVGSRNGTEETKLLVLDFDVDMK
MITF inh conf: human MITF inhibition, confirmation. 4,700 tested, 16% active. shares compounds with MITF primary. inhibition, % at 2.6 µM. AlphaScreen MITF homodimerization, biotin/His-MITF beads. AID 1259372;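 active means inhibition above a cutoff derived from the DMSO control wells, cut at about 28% in these data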;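 further: inhibitors lower the bead chemiluminescence by keeping MITF from dimerizing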
AS interf DR: counter-screen: compounds optically interfering with AlphaScreen. IC50, µM. AlphaScreen optical interference counterscreen, cell-free. 480 tested, 6% active. AID 1259373. shares compounds with MITF primary; call rule not given here
AS interf ctr: optically interferes with AlphaScreen signal; shares compounds with MITF primary; LysRS AlphaScreen counterscreen, signal interference, triplicate; inhibition, % at 2.6 µM; 4,700 tested, 7.6% active; AID 1259376;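 active means inhibition above a cutoff derived from the DMSO control wells, cut at about 30% in these data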
Large screens that a line does not name were inactive (follow-up assays come after a bar, where shown). Rows were chosen to be rich in hits. Some 3.5% of all compounds tested hit in one or more screens of this group.

CC(C)(C)CC(=O)Nc1sc2c(c1C(=O)O)CCC2	none
C=CCc1cccc(Cl)c1OCCCNCCN1CCOCC1	MITF primary 56 | MITF inh conf inactive | AS interf ctr inactive
Cc1ccc(C)c2sc(N(CCN3CCOCC3)C(=O)CCc3ccccc3)nc12	none
COc1ccc(C(C)=O)cc1CSc1nc(NC2CCCCC2)c2ccccc2n1	MITF primary 80 | MITF inh conf inactive | AS interf ctr inactive
CCCOCc1ccc(O)c2ncccc12	MITF primary 81 | MITF inh conf 80 | AS interf ctr 100
Cn1c(SCC#N)nnc1-c1cnccn1	MITF primary 69 | MITF inh conf inactive | AS interf ctr inactive
Brc1ccc(CN2CCN(c3ncccn3)CC2)cc1	MITF primary 53.6 | MITF inh conf inactive | AS interf ctr inactive
Cc1ccc(C(C)C)c(OCC(O)CN2CCOCC2)c1 (stereo unspecified)	none
COc1cccc(CN2CCC(N3CCN(c4ccccc4)CC3)CC2)c1OC	MITF primary 56 | MITF inh conf inactive | AS interf ctr inactive
CC(C)c1cccc(C(C)C)c1NC(=O)CNCCO	MITF primary 53.0 | MITF inh conf inactive | AS interf ctr inactive
CCOC(=O)c1ccoc1CN1CCN(C/C=C/c2ccccc2)CC1	MITF primary 78.6 | MITF inh conf inactive | AS interf ctr inactive
COC(=O)c1ccc(/C=N/Nc2nncn2N)cc1	none
C1=CC2CC1CC2CN1CCN(C2CCCC2)CC1 (stereo unspecified)	MITF primary 67 | MITF inh conf inactive | AS interf ctr inactive
CCN1CCN(c2ccc(N3CCN(C(=O)c4ccc(Br)cc4)CC3)nn2)CC1	none
Cc1cccc(NC(=O)Cn2c(=O)n(Cc3ccccc3Cl)c(=O)c3cccnc32)c1	none
Cc1cccc(NC(=O)CNCCCN2CCOCC2)c1C	MITF primary 75.6 | MITF inh conf inactive | AS interf ctr inactive
Cc1cc(N2CCCC2)ccc1/C=C(\C#N)C(N)=S	none
CN(CCc1ccccn1)Cc1cccc([N+](=O)[O-])c1	none
CSc1ccc(CN2CCN(CCO)CC2)cc1	MITF primary 80 | MITF inh conf inactive | AS interf ctr inactive
COc1ccc(CN2CCN(Cc3cccc([N+](=O)[O-])c3)CC2)cc1OCc1ccccc1	MITF primary 69 | MITF inh conf inactive | AS interf ctr inactive
COc1ccc(C(=O)CN2CCN(C)CC2)cc1	MITF primary 76 | MITF inh conf inactive | AS interf ctr inactive
NC(=O)n1c(CCC(=O)O)nc2sc3c(c2c1=O)CCC3	MITF primary 78 | MITF inh conf 73 | AS interf DR inactive | AS interf ctr inactive
COc1ccc(NC(=O)Cc2ccccc2[N+](=O)[O-])cc1Cl	none
CCOc1ccc(-c2nnc(SCC(=O)NCCC3=CCCCC3)nc2-c2ccc(OCC)c(OC)c2)cc1OC	none
COc1ccc([N+](=O)[O-])cc1Nc1cnn(C23CC4CC(CC(C4)C2)C3)c(=O)c1Cl	MITF primary 51 | MITF inh conf inactive | AS interf ctr inactive
FC(F)(F)c1ccc(Cn2cnc3c(NC4CC4)nc(Nc4ccc(N5CCOCC5)cc4)nc32)cc1	none
O=C(NCc1cccc(Oc2ccc(F)cc2)c1)c1cccnc1	none
COc1ccc(OC)c(NC(=O)CSc2nnc(-c3ccc([N+](=O)[O-])cc3)n2C)c1	none
CCCN(CCC)C(=O)CSc1nc2n[nH]c(C)c2c(=N)n1-c1cccc(C)c1	none
O=C(O)c1ccc(O)c(C=Nc2ccc(N=Cc3cc(C(=O)O)ccc3O)cc2)c1	MITF primary 70.3 | MITF inh conf 72.6 | AS interf DR inactive | AS interf ctr inactive
CC(NC(=O)c1cc(S(=O)(=O)N2CCc3ccccc32)cn1C)c1ccccc1 (stereo unspecified)	none
N#Cc1cccc(NC(=O)CSc2nncs2)c1	MITF primary 52.7 | MITF inh conf inactive | AS interf ctr inactive
O=C1N[C@H](CO)C(=O)N2CCN(C(=O)NCc3ccccc3)C[C@H]12	MITF primary 81 | MITF inh conf 75 | AS interf DR inactive | AS interf ctr inactive
COc1cccc(OC)c1C(=O)Nc1ccc([N+](=O)[O-])cn1	none
